Data from PMC5540273 (PLoS ONE, 2017).

What was measured:
Details in all cases: concentration: 1 μM,replicates: in singlicate; n = 1
[1] = test system: T1, NIM1
T1 construct: gene MGC42105

[2] = test system: NLK
[3] = test system: T2, OSR1
T2 construct: gene OXSR1

[4] = test system: PAK1
[5] = test system: PAK2
[6] = test system: PAK3
[7] = test system: PAK4
[8] = test system: PAK6
[9] = test system: PAK7
[10] = test system: T3, PCTK1
T3 construct: gene CDK16
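Further: KINOMEscan kinase panel screen.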

| Compound | %Inh [1] [%] | %Inh [2] [%] | %Inh [3] [%] | %Inh [4] [%] | %Inh [5] [%] | %Inh [6] [%] | %Inh [7] [%] | %Inh [8] [%] | %Inh [9] [%] | %Inh [10] [%] |
| --- | --- | --- | --- | --- | --- | --- | --- | --- | --- | --- |
| Cc1ccc2c(-c3ccnc(Nc4ccc(C(F)(F)F)cc4)n3)cnn2n1 [GW819776] | 3 | 24 | 0 | 1 | 50 | 18 | 0 | 0 | 0 | 6 |
| CCN1CCN(CCCC(=O)Nc2n[nH]c3nc(-c4ccc(O)cc4)c(Br)cc23)CC1 [SB-731579] | 3 | 0 | 0 | 0 | 33 | 36 | 61 | 0 | 7 | 56 |
| O=C(Nc1cccc(C(F)(F)F)c1)c1cccc(Oc2ccc3nccn3n2)c1 | 44 | 0 | 0 | 0 | 0 | 20 | 8 | 1 | 0 | 21 |
| O=C(Nc1ccccc1)c1cccc(Oc2ccc3nccn3n2)c1 | 1 | 0 | 0 | 0 | 0 | 5 | 0 | 9 | 0 | 0 |
| CCn1c(-c2nonc2N)nc2cncc(CNC3CCNCC3)c21.Cl [SB-747651] | 31 | 18 | 4 | 0 | 51 | 45 | 0 | 2 | 0 | 8 |
| O=C1NCCc2[nH]c(-c3ccncc3)cc21 | 45 | 22 | 3 | 38 | 40 | 42 | 14 | 17 | 0 | 0 |
| COC(=O)c1cccc(NC(=O)NC2CCN(c3ccnc(NCc4ccc(F)cc4)n3)CC2)c1 [GSK1379860] | 15 | 0 | 19 | 0 | 0 | 0 | 0 | 0 | 0 | 8 |
| C[C@@H]1CNc2c(sc3ccc4nc(-c5ccc(O)cc5)ccc4c23)C(=O)N1 | 26 | 8 | 0 | 20 | 32 | 0 | 9 | 17 | 0 | 0 |
